From PubChem BioAssay (EPA / NIEHS)
“And” between values parts separate entries of the source, which are not always exact repeats. Equal entries are not always repeated. Records with an inconclusive call do not appear. The source holds several records for some structures; these can differ, active in one and inactive in another. The source made the active and inactive calls. How the source made its calls, unless noted: active means hit-call score of the fitted dose curve at least 0.9, where 1 is the maximum; inactive means score below 0.9.

How the values were obtained:
[1] = biological target: Retinoic acid receptor alpha (Homo sapiens) (UniProt P10276); assay: ATG_RARa_TRANS: Attagene TRANS-FACTORIAL HepG2 Assay for human Retinoic Acid Receptor alpha (RARa) (AID 2283005; active means hit-call score of the fitted dose curve at least 0.9, where 1 is the maximum)
Summary of the method: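 Reporter transcripts, measured by RT-PCR with fluorescent labeling and capillary electrophoresis after 24 h dosing, reflect activity of an exogenous human RARa–GAL4 fusion in transiently transfected HepG2. Fitted for increase relative to DMSO.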

[2] = BSK_3C_Proliferation: Cell Proliferation Assessment in the BioMAP Diversity Plus: 3C Assay (AID 2283006); conditions: primary human endothelial cells (HUVEC);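 on AC50: potency may reflect either rise or fall in cell number versus DMSO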
Summary of the method: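 Subconfluent HUVEC (3C system) cultured with chemical; relative cell number read at 48 h by sulforhodamine B total-protein staining (0.1% SRB after 10% TCA fixation, 560 nm). Bidirectional fit relative to DMSO.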

[3] = biological target: Nuclear receptor subfamily 1 group I member 2 (Homo sapiens) (UniProt O75469); assay: ATG_PXR_TRANS: Attagene TRANS-FACTORIAL HepG2 Assay for human Pregnane X Receptor (PXR) (AID 2283008; active means hit-call score of the fitted dose curve at least 0.9, where 1 is the maximum)
Summary of the method: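 Measures mRNA induction of a GAL4-UAS-driven reporter in human HepG2 cells transiently expressing PXR fused to Gal4, following 24 h treatment. DMSO served as negative control and baseline.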

[4] = biological target: human Retinoic Acid Receptor gamma (RARg), RARG (gene 5916) (UniProt P13631); assay: ATG_RARg_TRANS: Attagene TRANS-FACTORIAL HepG2 Assay for human Retinoic Acid Receptor gamma (RARg) (AID 2283009; active means hit-call score of the fitted dose curve at least 0.9, where 1 is the maximum)
Summary of the method: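 HepG2 transiently transfected with GAL4-UAS reporter units and chimeric NR-Gal4 constructs; 24 h compound exposure. Reporter mRNA quantified by RT-PCR, FAM labeling, HpaI digestion and capillary electrophoresis; gain-of-signal versus DMSO.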

[5] = biological target: human RAR-related Orphan Receptor gamma (RORg), RORC (gene 6097) (UniProt P51449); assay: ATG_RORg_TRANS: Attagene TRANS-FACTORIAL HepG2 Assay for human RAR-related Orphan Receptor gamma (RORg) (AID 2283011; active means hit-call score of the fitted dose curve at least 0.9, where 1 is the maximum)
Summary of the method: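 First, HepG2 liver cells were transfected with GAL4-UAS-driven reporter constructs and the RORg-Gal4 fusion. Next, they were treated with chemical for 24 h. Finally, reporter mRNA was quantified by RT-PCR and capillary electrophoresis, with upward activity fitted against DMSO.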

[6] = biological target: human Retinoid X Receptor beta (RXRb), RXRB (gene 6257) (UniProt P28702); assay: ATG_RXRb_TRANS: Attagene TRANS-FACTORIAL HepG2 Assay for human Retinoid X Receptor beta (RXRb) (AID 2283013; active means hit-call score of the fitted dose curve at least 0.9, where 1 is the maximum)
Summary of the method: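 HepG2 cells were transiently transfected with multiplexed GAL4-UAS reporters and a chimeric RXRb-Gal4 construct, then exposed for 24 h. Reporter mRNA was quantified by RT-PCR, FAM labeling, HpaI digestion and capillary electrophoresis; gain of signal was scored against DMSO.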

[7] = biological target: human Thyroid Receptor alpha (THRa1), THRA (gene 7067) (UniProt P10827); assay: ATG_THRa1_TRANS: Attagene TRANS-FACTORIAL HepG2 Assay for human Thyroid Receptor alpha (THRa1) (AID 2283014; active means hit-call score of the fitted dose curve at least 0.9, where 1 is the maximum)
Summary of the method: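 Reporter transcript induction, read by capillary electrophoresis of 6-FAM-labelled RT-PCR products, reflects activity of a transfected THRa1-Gal4 fusion in HepG2 liver cells. Cells were dosed for 24 h; activity was fitted in the positive direction against DMSO.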

[8] = read-out: E-selectin (Homo sapiens) (UniProt P16581); assay: BSK_3C_Eselectin: BioMAP Diversity Plus: 3C Assay for Eselectin Biomarker Activity (AID 2283015); conditions: primary human endothelial cells (HUVEC); actives raise or lower the signal
Summary of the method: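 ELISA read-out of E-selectin on endothelial monolayers after 24 h chemical treatment. Human umbilical vein primary cells served as the system, with DMSO defining baseline activity for bidirectional fitting.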

[9] = read-out: Interleukin-1 alpha (IL1a), IL1A (gene 3552); assay: BSK_BE3C_IL1a: BioMAP Diversity Plus: BE3C Assay for Interleukin-1 alpha (IL1a) Biomarker Activity (AID 2283016); conditions: primary human bronchial epithelial cells; actives raise or lower the signal
Summary of the method: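 Human primary bronchial epithelial cells, 24 h chemical exposure; IL-1a quantified by ELISA, fitted bidirectionally against DMSO. Cytotoxicity assessed in parallel by SRB total-protein staining at the time of measurement.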

[10] = read-out: Monocyte Chemoattractant Protein-1 (MCP1), CCL2 (gene 6347); assay: BSK_3C_MCP1: BioMAP Diversity Plus: 3C Assay for Monocyte Chemoattractant Protein-1 (MCP1) Biomarker Activity (AID 2283017); conditions: primary human endothelial cells (HUVEC); actives raise or lower the signal
Summary of the method: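 ELISA read-out of MCP-1 from human umbilical vein endothelial cell cultures harvested 24 h post-dosing. Gain or loss of signal was fitted relative to DMSO.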

[11] = read-out: Monocyte Chemoattractant Protein-1 (MCP1), CCL2 (gene 6347); assay: BSK_4H_MCP1: BioMAP Diversity Plus: 4H Assay for Monocyte Chemoattractant Protein-1 (MCP1) Biomarker Activity (AID 2283018); conditions: primary human endothelial cells (HUVEC); actives raise or lower the signal
Summary of the method: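 Human umbilical vein endothelial cells (4H system) exposed to chemicals for 24 h in 96-well format. MCP-1 measured by ELISA; bidirectional fitting against DMSO, with SRB total-protein staining in parallel cultures for cytotoxicity.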

[12] = read-out: Human Leukocyte Antigen - DR isotype (HLADR), HLA-DRA (gene 3122); assay: BSK_3C_HLADR: BioMAP Diversity Plus: 3C Assay for Human Leukocyte Antigen - DR isotype (HLADR) Biomarker Activity (AID 2283019); conditions: primary human endothelial cells (HUVEC); actives raise or lower the signal
Summary of the method: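 ELISA readout of surface HLA-DR on human umbilical vein endothelium, taken 24 h after chemical treatment. Gain- and loss-of-signal were both fitted relative to DMSO.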

[13] = read-out: Interleukin-8 (IL8), CXCL8 (gene 3576); assay: BSK_3C_IL8: BioMAP Diversity Plus: 3C Assay for Interleukin-8 (IL8) Biomarker Activity (AID 2283020); conditions: primary human endothelial cells (HUVEC); actives raise or lower the signal
Summary of the method: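 Primary human umbilical vein endothelial cells were dosed for 24 h. IL-8 was quantified by ELISA and fitted bidirectionally against DMSO. Cytotoxicity was assessed in parallel cultures by SRB staining at 560 nm.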

[14] = read-out: Monokine induced gamma interferon (MIG), CXCL9 (gene 4283); assay: BSK_3C_MIG: BioMAP Diversity Plus: 3C Assay for Monokine induced gamma interferon (MIG) Biomarker Activity (AID 2283021); conditions: primary human endothelial cells (HUVEC); actives raise or lower the signal;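 on AC50: MIG protein level measured by immunoassay in the treated endothelial cultures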
Summary of the method: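 HUVEC primary endothelial cultures dosed with chemical; MIG quantified by ELISA at 24 h. Data fitted bidirectionally against DMSO control, with parallel SRB total-protein staining for cytotoxicity.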

[15] = biological target: human Vitamin D Receptor (VDR), VDR (gene 7421) (UniProt P11473); assay: ATG_VDR_TRANS: Attagene TRANS-FACTORIAL HepG2 Assay for human Vitamin D Receptor (VDR) (AID 2283022; active means hit-call score of the fitted dose curve at least 0.9, where 1 is the maximum)
Summary of the method: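 Steps: transfect HepG2 with GAL4-UAS-driven reporter constructs; dose compounds 24 h; isolate RNA, reverse-transcribe, PCR-amplify with 6-FAM-labelled primer extension and HpaI digestion; quantify fragments by capillary electrophoresis relative to DMSO.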

[16] = BSK_3C_SRB: Viability Assessment in the BioMAP Diversity Plus: 3C Assay (AID 2283023); conditions: primary human endothelial cells (HUVEC);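 further: fitted both ways against DMSO so a hit may be signal rise or drop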
Summary of the method: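 Absorbance at 560 nm of sulforhodamine B-stained (0.1%) total protein served as a cytotoxicity readout in human umbilical vein endothelial cells, 24 h after chemical treatment. Signal was fitted bidirectionally relative to DMSO.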

[17] = BSK_3C_Vis: BioMAP Diversity Plus: 3C Assay for Morphology Visualization (AID 2283025); conditions: primary human endothelial cells (HUVEC);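 further: fitted both ways so gain or loss versus DMSO counts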;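 on AC50: light microscopy image of cell morphology used as background control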
Summary of the method: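 Human umbilical vein endothelial cell morphology was inspected by light microscopy 24 h after chemical dosing; scored bidirectionally relative to DMSO.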

[18] = biological target: Peroxisome proliferator-activated receptor gamma (Homo sapiens) (UniProt P37231); assay: ATG_PPARg_TRANS: Attagene TRANS-FACTORIAL HepG2 Assay for human Peroxisome Proliferator-activated Receptor-gamma (PPARg) (AID 2283007; active means hit-call score of the fitted dose curve at least 0.9, where 1 is the maximum)
Summary of the method: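 Multiplexed reporter transcription units in HepG2, 24 h dosing, reporter transcripts quantified by fluorescent RT-PCR and capillary electrophoresis. Increase over DMSO scored.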

[19] = biological target: Retinoic acid receptor RXR-alpha (Homo sapiens) (UniProt P19793); assay: ATG_RXRa_TRANS: Attagene TRANS-FACTORIAL HepG2 Assay for human Retinoid X Receptor alpha (RXRa) (AID 2283012; active means hit-call score of the fitted dose curve at least 0.9, where 1 is the maximum)
Summary of the method: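 HepG2 cells transiently transfected with GAL4-UAS reporter units and chimeric RXRa-Gal4 protein, treated 24 h. Reporter mRNA measured by RT-PCR, fluorescent labelling, HpaI digestion and capillary electrophoresis. Induction fitted against DMSO.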

[20] = read-out: Matrix Metallopeptidase 1 (MMP1), MMP1 (gene 4312); assay: BSK_BE3C_MMP1: BioMAP Diversity Plus: BE3C Assay for Matrix Metallopeptidase 1 (MMP1) Biomarker Activity (AID 2283024); conditions: primary human bronchial epithelial cells; actives raise or lower the signal
Summary of the method: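 Human primary bronchial epithelial cells (BE3C system) dosed for 24 h; MMP-1 quantified by ELISA. Bidirectional fit against DMSO; cytotoxicity tracked in parallel cultures by SRB total-protein staining.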

Measured: AC50

Chain of Retinoic acid receptor alpha (Homo sapiens) (P10276 whole entry, looked up, the tested form may be a part): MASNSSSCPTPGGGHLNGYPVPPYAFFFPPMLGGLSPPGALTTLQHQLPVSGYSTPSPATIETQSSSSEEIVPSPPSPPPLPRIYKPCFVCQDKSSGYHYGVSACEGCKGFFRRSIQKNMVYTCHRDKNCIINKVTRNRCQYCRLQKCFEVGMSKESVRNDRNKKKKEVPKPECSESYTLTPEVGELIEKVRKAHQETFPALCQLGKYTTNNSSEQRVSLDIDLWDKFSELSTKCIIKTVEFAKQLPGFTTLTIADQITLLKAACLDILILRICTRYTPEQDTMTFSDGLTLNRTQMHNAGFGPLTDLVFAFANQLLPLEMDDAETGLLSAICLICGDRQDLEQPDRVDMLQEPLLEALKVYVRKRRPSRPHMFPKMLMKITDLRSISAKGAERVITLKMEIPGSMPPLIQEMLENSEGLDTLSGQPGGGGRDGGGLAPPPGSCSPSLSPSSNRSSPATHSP
Chain of human Thyroid Receptor alpha (THRa1), THRA (gene 7067) (P10827 whole entry, looked up, the tested form may be a part): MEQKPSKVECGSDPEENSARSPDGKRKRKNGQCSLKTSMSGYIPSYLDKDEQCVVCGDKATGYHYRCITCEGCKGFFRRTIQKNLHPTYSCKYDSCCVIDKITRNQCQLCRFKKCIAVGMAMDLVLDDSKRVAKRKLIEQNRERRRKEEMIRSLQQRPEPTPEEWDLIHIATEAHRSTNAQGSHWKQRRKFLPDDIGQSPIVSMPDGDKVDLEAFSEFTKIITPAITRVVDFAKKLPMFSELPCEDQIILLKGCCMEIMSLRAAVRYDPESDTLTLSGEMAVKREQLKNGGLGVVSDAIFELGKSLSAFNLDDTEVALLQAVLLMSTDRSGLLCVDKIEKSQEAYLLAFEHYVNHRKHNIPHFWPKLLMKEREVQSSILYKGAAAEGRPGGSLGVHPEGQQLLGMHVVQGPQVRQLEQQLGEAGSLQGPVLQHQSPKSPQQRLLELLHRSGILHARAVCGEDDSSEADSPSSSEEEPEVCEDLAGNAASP
Chain of Retinoic acid receptor RXR-alpha (Homo sapiens) (P19793 whole entry, looked up, the tested form may be a part): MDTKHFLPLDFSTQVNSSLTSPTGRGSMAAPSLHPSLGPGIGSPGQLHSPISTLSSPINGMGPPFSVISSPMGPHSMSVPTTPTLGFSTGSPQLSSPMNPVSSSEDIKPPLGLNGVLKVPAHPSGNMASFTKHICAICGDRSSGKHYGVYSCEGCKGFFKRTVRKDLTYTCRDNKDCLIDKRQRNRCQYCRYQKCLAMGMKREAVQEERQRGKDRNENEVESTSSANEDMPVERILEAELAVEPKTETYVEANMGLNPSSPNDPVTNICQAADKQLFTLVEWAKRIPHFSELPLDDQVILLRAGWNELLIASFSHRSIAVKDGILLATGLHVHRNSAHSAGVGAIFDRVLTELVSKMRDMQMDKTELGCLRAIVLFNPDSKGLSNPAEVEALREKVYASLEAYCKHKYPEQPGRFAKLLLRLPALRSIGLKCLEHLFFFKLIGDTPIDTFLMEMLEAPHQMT
Chain of Nuclear receptor subfamily 1 group I member 2 (Homo sapiens) (O75469 whole entry, looked up, the tested form may be a part): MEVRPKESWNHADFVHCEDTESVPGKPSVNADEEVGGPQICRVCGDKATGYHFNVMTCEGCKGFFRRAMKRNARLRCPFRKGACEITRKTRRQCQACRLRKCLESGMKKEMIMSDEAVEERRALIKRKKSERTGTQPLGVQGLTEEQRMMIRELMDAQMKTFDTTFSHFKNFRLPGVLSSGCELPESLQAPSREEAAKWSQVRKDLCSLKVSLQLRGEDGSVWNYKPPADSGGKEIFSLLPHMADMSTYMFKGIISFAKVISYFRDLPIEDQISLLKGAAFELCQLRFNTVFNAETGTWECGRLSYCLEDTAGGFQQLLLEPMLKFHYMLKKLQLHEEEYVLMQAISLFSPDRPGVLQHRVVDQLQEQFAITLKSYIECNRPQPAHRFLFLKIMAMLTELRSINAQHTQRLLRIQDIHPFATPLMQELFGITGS
Chain of human Retinoid X Receptor beta (RXRb), RXRB (gene 6257) (P28702 whole entry, looked up, the tested form may be a part): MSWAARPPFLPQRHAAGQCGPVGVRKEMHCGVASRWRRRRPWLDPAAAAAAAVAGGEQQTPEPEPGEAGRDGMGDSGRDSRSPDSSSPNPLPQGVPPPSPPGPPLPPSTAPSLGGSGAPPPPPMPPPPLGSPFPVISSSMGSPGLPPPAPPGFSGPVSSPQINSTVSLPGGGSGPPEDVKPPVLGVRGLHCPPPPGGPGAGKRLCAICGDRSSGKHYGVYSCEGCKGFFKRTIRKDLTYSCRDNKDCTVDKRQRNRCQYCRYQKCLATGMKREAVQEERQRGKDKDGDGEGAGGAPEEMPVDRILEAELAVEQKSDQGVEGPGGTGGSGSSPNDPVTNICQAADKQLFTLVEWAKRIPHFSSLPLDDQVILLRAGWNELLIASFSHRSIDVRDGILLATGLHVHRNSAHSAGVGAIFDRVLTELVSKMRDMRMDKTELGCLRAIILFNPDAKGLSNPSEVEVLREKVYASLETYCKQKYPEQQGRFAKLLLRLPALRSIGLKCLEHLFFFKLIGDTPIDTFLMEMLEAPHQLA
Chain of human Vitamin D Receptor (VDR), VDR (gene 7421) (P11473 whole entry, looked up, the tested form may be a part): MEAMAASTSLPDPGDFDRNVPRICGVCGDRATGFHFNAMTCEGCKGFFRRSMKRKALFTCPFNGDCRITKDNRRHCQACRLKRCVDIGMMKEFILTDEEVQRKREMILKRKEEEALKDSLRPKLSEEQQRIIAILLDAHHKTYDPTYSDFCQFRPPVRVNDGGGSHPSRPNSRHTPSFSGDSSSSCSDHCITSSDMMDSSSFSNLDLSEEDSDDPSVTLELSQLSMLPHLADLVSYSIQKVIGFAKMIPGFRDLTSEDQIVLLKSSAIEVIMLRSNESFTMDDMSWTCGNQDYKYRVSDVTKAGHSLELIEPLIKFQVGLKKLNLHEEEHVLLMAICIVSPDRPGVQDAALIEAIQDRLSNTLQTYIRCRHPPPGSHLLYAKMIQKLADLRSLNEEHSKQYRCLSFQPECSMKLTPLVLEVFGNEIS
Chain of human RAR-related Orphan Receptor gamma (RORg), RORC (gene 6097) (P51449 whole entry, looked up, the tested form may be a part): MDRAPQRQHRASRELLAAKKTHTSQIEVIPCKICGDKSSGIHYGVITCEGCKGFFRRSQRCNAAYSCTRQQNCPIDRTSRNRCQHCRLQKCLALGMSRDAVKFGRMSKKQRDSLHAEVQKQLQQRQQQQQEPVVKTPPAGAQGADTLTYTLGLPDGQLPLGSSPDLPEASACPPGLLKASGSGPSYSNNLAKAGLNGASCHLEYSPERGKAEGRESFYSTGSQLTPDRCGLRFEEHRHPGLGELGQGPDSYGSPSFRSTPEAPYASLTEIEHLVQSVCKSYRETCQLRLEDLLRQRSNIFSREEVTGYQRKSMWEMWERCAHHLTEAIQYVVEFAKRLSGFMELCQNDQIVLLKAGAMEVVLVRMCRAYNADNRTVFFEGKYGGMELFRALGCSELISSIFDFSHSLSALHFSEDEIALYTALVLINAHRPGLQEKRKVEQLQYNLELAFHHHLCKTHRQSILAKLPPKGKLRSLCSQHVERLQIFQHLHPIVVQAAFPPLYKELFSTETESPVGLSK
Chain of Peroxisome proliferator-activated receptor gamma (Homo sapiens) (P37231 whole entry, looked up): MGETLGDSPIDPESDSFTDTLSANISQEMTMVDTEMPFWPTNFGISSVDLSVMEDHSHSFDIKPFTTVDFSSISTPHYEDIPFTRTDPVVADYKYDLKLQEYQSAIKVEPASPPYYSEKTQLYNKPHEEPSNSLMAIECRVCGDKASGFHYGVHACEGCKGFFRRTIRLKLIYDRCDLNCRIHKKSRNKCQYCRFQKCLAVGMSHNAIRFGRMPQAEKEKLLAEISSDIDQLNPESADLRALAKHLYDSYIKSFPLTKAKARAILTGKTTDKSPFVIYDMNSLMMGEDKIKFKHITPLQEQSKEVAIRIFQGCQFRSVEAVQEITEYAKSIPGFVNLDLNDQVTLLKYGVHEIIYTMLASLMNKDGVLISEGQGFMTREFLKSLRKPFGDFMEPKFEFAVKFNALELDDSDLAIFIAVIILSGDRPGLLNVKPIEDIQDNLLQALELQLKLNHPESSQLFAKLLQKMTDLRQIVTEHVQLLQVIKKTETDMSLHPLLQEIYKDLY
Chain of E-selectin (Homo sapiens) (P16581 whole entry, looked up): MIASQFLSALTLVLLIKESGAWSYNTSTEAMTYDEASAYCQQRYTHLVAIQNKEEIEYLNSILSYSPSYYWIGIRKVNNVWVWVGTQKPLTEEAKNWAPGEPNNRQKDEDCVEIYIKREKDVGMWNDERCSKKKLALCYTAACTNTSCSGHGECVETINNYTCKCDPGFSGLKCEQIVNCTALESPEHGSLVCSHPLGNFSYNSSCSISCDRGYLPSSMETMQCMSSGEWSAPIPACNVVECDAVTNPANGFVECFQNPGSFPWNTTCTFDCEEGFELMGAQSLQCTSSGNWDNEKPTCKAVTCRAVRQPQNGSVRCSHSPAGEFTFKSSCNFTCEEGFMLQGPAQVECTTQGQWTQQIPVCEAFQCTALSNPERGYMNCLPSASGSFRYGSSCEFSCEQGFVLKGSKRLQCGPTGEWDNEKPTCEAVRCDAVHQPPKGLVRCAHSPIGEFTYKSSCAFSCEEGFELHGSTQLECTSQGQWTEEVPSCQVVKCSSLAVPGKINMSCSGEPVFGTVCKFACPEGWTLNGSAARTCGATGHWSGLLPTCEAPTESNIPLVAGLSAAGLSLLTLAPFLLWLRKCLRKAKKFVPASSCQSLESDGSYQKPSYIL
Chain of human Retinoic Acid Receptor gamma (RARg), RARG (gene 5916) (P13631 whole entry, looked up, the tested form may be a part): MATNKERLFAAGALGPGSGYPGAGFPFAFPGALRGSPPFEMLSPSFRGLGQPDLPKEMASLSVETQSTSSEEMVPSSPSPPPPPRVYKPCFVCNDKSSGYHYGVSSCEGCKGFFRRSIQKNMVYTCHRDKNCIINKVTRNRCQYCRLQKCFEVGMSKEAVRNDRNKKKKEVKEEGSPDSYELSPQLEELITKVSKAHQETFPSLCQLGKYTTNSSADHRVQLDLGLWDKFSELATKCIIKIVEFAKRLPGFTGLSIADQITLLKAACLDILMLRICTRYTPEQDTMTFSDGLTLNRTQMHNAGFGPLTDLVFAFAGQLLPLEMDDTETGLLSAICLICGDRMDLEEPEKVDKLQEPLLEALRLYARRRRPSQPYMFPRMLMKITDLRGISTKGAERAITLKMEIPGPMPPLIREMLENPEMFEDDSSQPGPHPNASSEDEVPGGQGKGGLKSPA

N#CC(Br)(Br)C(N)=O
active: [6] 10 µM
inactive: [1] | [2] | [3] | [4] | [5] | [7] | [8] | [9] | [10] | [11] | [12] | [13] | [14] | [15] | [16] | [17]

COC(=O)Nc1nc2ccccc2[nH]1
active: [2] 9.95 µM | [16] 8.51 µM | [17] 9.8 µM
inactive: [1] | [18] | [4] | [6] | [7] | [8] | [9] | [10] | [11] | [12] | [13] | [14]

CCNS(=O)(=O)C(F)(F)C(F)(F)C(F)(F)C(F)(F)C(F)(F)C(F)(F)C(F)(F)C(F)(F)F
inactive: [1] | [4] | [5] | [19] | [6] | [7] | [8] | [10] | [11] | [12] | [13] | [14] | [15] | [16] | [20] | [17]
active: [2] 19.3 µM and 46 µM and 43.2 µM | [18] 96.5 µM and 120 µM and 51.2 µM | [10] 51.4 µM | [11] 30 µM | [12] 14.6 µM and 6.07 µM | [13] 26 µM | [16] 43.4 µM and 44.3 µM | [20] 4.99 µM and 11.3 µM

CC(C)(C)C(O)(CCc1ccc(Cl)cc1)Cn1cncn1 (stereo unspecified)
inactive: [2] | [18] | [4] | [19] | [8] | [9] | [10] | [11] | [12] | [13] | [14] | [15] | [16] | [17]
active: [3] 0.977 µM

ClC1=C(Cl)[C@]2(Cl)[C@H]3[C@H]([C@@H]4C=C[C@H]3C4)[C@@]1(Cl)C2(Cl)Cl
active: [2] 12.2 µM | [3] 9.08 µM | [6] 10.4 µM | [8] 30.9 µM | [10] 32.2 µM | [11] 24.2 µM | [12] 24.9 µM | [13] 28.8 µM | [14] 37.3 µM | [16] 26 µM
inactive: [18] | [5] | [19] | [7] | [15] | [17]

CS(=O)(=O)NC(=O)c1cc(Oc2ccc(C(F)(F)F)cc2Cl)ccc1[N+](=O)[O-]
active: [18] 30.3 µM
inactive: [1] | [2] | [4] | [5] | [19] | [6] | [8] | [10] | [11] | [12] | [13] | [14] | [15] | [16] | [17]

CCOC(=O)[C@]1(c2ccccc2)Oc2ccccc2[C@@H]1N
inactive: [1] | [18] | [4] | [5] | [7] | [8] | [9] | [11] | [14] | [15] | [20]
active: [2] 30.9 µM | [3] 11 µM | [10] 13.4 µM | [12] 27.6 µM | [13] 20 µM | [16] 24.7 µM | [17] 39 µM
